Here are results for 38 molecules from article PMC13494018.

Unmarked numbers belong to inactive results. The rule behind the calls is not given here.

B1: d4r3_design_ppi_139_dldesign_0_cycle1_af2pred (protein)
chain: SMMDEVAKKREKKLIEESTAAAKAALAEAKAIAAGADTPENRAARAAAAEKAIANARIAGGALGKEEGEKLVSEVEAAVKA
B2: d4r4_design_ppi_44_dldesign_0_cycle1_af2pred (protein)
chain: AKAKEEGKKLAKEATEEAKKLLDKAKEEVKKGGTYEEVKKYVDKGKEAAKKYGAKAKELPETAADVAKVIQDFYEESNEALAEAKRL
B3: d4r3_design_ppi_225_dldesign_0_cycle0_af2pred (protein)
chain: AEDAALAKQAAAKLAEARQKANEALQYAKNGNVEEAKKSLEEAKAALAEAKALAAKASPETQAKAQKALDGVEKRIAEAEKAIKEK
B4: d4r3_design_ppi_107_dldesign_0_cycle1_af2pred (protein)
chain: SAAAKEAAEKQEGRFEADLYEVKAKNAAEKYKDDKKKQAEVLEKIAEEAKKKAKEASPVIAKGYKEGAKVAEKLAKEAKKEA
B5: d4r3_design_ppi_205_dldesign_0_cycle1_af2pred (protein)
chain: DLDAKAQALLDQAKEALAQMQATAADTVAYLSQATDAKYYARKAAKLDPKFKPQADALIAQLDAALAAAKAAYQAAKAAAA
B6: d4r3_design_ppi_140_dldesign_0_cycle0_af2pred (protein)
chain: ATEEQKLKAEAAALGGLYVFSPEGGKRRLERIKEELEEEAERYKEENPEKGPEYEKELREKFETLKELMEKEAAEIKA
B7: d4r2_design_ppi_419_dldesign_0_cycle0_af2pred (protein)
chain: DEEKEELKKKIEEAKKKVEEAKKLAEKTSEEVKKLTKEAETEIALAEGYLDNGAAIELAKKKAEEGLKLADEALKLAEKILKEKE
B8: d4r3_design_ppi_381_dldesign_0_cycle1_af2pred (protein)
chain: GSSDELEKKTETKAYRSLSTKKAKEYSKDKELVKKIEEEAKTYEGALKARKETEEIVKEVKKKEEEEKKKKE
B9: d4r3_design_ppi_464_dldesign_0_cycle1_af2pred (protein)
chain: SVSLEEQEARALARTYAEIAEKKIKEAPKDKELAEKIAKEVLEEAKKAAKDLPEYEEYTIELAEKRLKEILEKYAKKA
B10: d4r3_design_ppi_300_dldesign_0_cycle0_af2pred (protein)
chain: SAEELAKKAKEEVEKAEKEAEEAAAKDKKAGAAKYAEAAQLAYQKAGELDASKENKEEAEEMRERGRELAKKARELEA
B11: d4r3_design_ppi_270_dldesign_0_cycle1_af2pred (protein)
chain: SAEEEKKKLLAIADEYAAKVKEAAADLEKAGAVLKEGITELVKLGAPNSVIAYLISKAVKAVGSKIMPYADEAIDEALKA
B12: d4r3_design_ppi_43_dldesign_0_cycle1_af2pred (protein)
chain: SLIEEMKKELEELVKKAEAASPAEAPWYAQEARSYGKYYSEKVEKEGNPEEAKKAKEIAEKLSEEARKIAEKKR
B13: d4r4_design_ppi_34_dldesign_0_cycle1_af2pred (protein)
chain: AEELVKEAAKHIQEARSLINAAEQYVKLGKEKLEEAKEDLKKAEEHIEKAKELAKKAKEAGADEEDVKKLEEAIEKAKKKLEEVKKLI
B14: d4r2_design_ppi_477_dldesign_0_cycle0_af2pred (protein)
chain: EEEKKEKLKKERHELASELARLASLADALGDKELAEKAEKAMELLALDPEKGKEAAKEVKEAAKKRLAAAKAAAA
B15: d4r3_design_ppi_239_dldesign_0_cycle1_af2pred (protein)
chain: MEEAEKALKKAEELRAEAKRLGEIVSNPELGKKEAAKAGKKTPEEIEAWLKEVAAKAQELREEAAEYEAKAIRIK
B16: d4r3_design_ppi_39_dldesign_0_cycle0_af2pred (protein)
chain: DYEKKLKEEMEKYKKEAEKAAADPGAMYQKVLEGKAAADGIVNIAKEEAEEKGDEELKKKAEEAKKKAEEAIKEMKAKADAAAAA
B17: d4r2_design_ppi_460_dldesign_0_cycle0_af2pred (protein)
chain: EELKKLTEEALKKAEEAEKKAKELIKEGKTTPLVKKALEAAEKAEAASISPERALEYAKKAEELYKKAIEEIK
B18: d4r3_design_ppi_308_dldesign_0_cycle1_af2pred (protein)
chain: MEAEKKAEKALEELKKAAKKLEELAKKGGSVEEAEELNEKVLELRSEAKFYASKADEEFGKKVKEEAKKALEKAREAYKKLKE
B19: d4r3_design_ppi_383_dldesign_0_cycle0_af2pred (protein)
chain: SSLASELNEKKAEERGLEYAKKRLDEKAKKALELAKQVPEVAAEVKKLVDEGKALLEKGDIGGAFAKMDEALKLAEKALAA
B20: d4r3_design_ppi_225_dldesign_0_cycle1_af2pred (protein)
chain: AADAALAAAAAEELAKARSLATEALLYAKKGKVEEAKKLLEEAEKALKKAEELAAAASPEVQARAKKAIEGVKKKIEEAKKAIKEK
B21: d4r3_design_ppi_239_dldesign_0_cycle0_af2pred (protein)
chain: EEKAKEAEKKSKEYREKARELAEDVRNPELGRERAREEGKKTEEEIEAWLAEKAKEAQELRQESAEYDAKAIILK
B22: d4r3_design_ppi_32_dldesign_0_cycle1_af2pred (protein)
chain: AEEKAKEAKELAEKAKKTAKEAKELGDEEAAKLAEEGAKDAEEASKIFESGASPAEQADAMAKYRSGKAYNDLAEKRIKEKKK
B23: d4r4_design_ppi_58_dldesign_0_cycle0_af2pred (protein)
chain: EEELKKAKEEAEKAIKEAEEAAKKIEEGEAREGVKKIREIKKKLEEKGKESTPEAKKIYKEAAKKIAEIAHEGLEKRAEKKAK
B24: d4r2_design_ppi_432_dldesign_0_cycle1_af2pred (protein)
chain: EEEEKKKAEEEAKKVAELALKDPEAGAKAAKEMLPWSAEGLEALAKALAEAAKKAAKEDPEKAEKIKKVYNDAASAALRAEAKEERKA
B25: d4r4_design_ppi_34_dldesign_0_cycle0_af2pred (protein)
chain: VQKLIDEAAQEIQEARAHISGAEQYVLMGKEYLPEAKKDLEEAEKHIKKAKELTKKAKEAGADEEEIKKLEKAIEKAEARLEEVKKMM
B26: d4r3_design_ppi_53_dldesign_0_cycle1_af2pred (protein)
chain: MDPEVTKKKEAEVEAAGDVKLEGIKYLEEAKKLAKEDKEKGRKLLEEAAKEFKERAKEYEKEGKKIAARYAKEEAKKLEELAKEL
B27: d4r4_design_ppi_2_dldesign_0_cycle1_af2pred (protein)
chain: DEKAKKAAEEAKKVAKEGREKLKEAEKLMKEGKYKEAAKLAAEVAKKAKEKAEEAEKISKSVAPYALLLENVADAAKALAKEAKEKI
B28: d4r3_design_ppi_258_dldesign_0_cycle1_af2pred (protein)
chain: AAEEARKAKIQKMADRLLELSKKYGISLEDMKDMMSFSATDPADKAVGLALLDAGHAELAAAKAAEAARAEALAA
B29: d4r3_design_ppi_402_dldesign_0_cycle1_af2pred (protein)
chain: EEEEKKKAEELKKFLEEQNKKRKEVAELAKKYPEVAPYAKAYAKAQNEAFEYYDVDKEKSAKALAEAEKYEAKINALLAKL
B30: d4r4_design_ppi_2_dldesign_0_cycle0_af2pred (protein)
chain: DEKAKKMAEEARKAAEEGRKALKEARKLAKEGELEKAAKLAEETAKKAEEKAKEAEKLSKKVAPEALRLLGVADAAKTAAEEFKKKL
B31: d4r3_design_ppi_206_dldesign_0_cycle1_af2pred (protein)
chain: SPEERELAARAQEEAALAKGMKIVVKNNPKSEKAIKDAEETAKEALEAAERIEKLENPTPEAKAAAERARKEAEELLKEVKKAK
B32: d4r2_design_ppi_407_dldesign_0_cycle1_af2pred (protein)
chain: SEEAKIKAKQYTSSLFTKAYLKASPETAPKIEEALEKAFEAIDKSFDEAIAVMKELAELPEAKEEAEKAEKFVAEQKK
B33: d4r3_design_ppi_266_dldesign_0_cycle0_af2pred (protein)
chain: MEEKGNEVIERAKKKLEEGKKLAKEGELLKGYALAQSAEARAENAAEAAEKAGLEEVAKKAKEVAKEAKAAAEEIEKKRKEAEA
B34: d4r3_design_ppi_187_dldesign_0_cycle1_af2pred (protein)
chain: SEEKEEGEIYVKHAKLAIEAGKEEKEAGDYKSAIALAKTAIKEAKRAIENPDEEAKKKGKEKLKEAEKALEEIEKALKEAEEK
B35: d4r2_design_ppi_432_dldesign_0_cycle0_af2pred (protein)
chain: AEEELKEAERKAKEVAKLAMEDPEAGAKEAEKMSEGSAEALEALAKELKKAAKEAEKEDKEKAEKIKKIYNKAAAAALRAEALADNAA
B36: d4r3_design_ppi_205_dldesign_0_cycle0_af2pred (protein)
chain: SKEEKVKEYLEKAKEALEKMKETAADATAMNANYTEAKYYADKAAKESEEFKEEAEKLKEEAKKAYKEAAAKYAAAKAAAA
B37: d4r3_design_ppi_27_dldesign_0_cycle1_af2pred (protein)
chain: AEEKAKRMEKKAKEIAEEAKELKKNAPKLDPEEAEKKARLLLGRAEGLLEQAKFGGLPEKVEKAAKEAVKAAKEALKVAKELKEK
B38: d4r3_design_ppi_300_dldesign_0_cycle1_af2pred (protein)
chain: SSAELTKEAKAKVEAAGAAADAAAAADPAAGAAAYTEAAQLALQESAKLDASKENKEAAEEMRKKGKEFAAKAKALRA

The target in this test is VTCN1, Q7Z7D3.
VTCN1, Q7Z7D3, sequence (Q7Z7D3 whole entry): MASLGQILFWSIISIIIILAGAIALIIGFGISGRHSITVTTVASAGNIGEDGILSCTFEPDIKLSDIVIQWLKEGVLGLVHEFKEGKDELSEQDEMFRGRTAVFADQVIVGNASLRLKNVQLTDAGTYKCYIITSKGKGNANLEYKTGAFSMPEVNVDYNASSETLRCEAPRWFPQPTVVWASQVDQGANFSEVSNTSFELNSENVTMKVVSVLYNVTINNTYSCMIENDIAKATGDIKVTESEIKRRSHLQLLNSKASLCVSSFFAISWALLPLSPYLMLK
Consider B1, for which the “binding in a display sort” value is “not found”.

As for B2, the “binding in a display sort” value was “not found”.

Regarding B3, the “binding in a display sort” value was “not found”.

Turning to B4, the “binding in a display sort” value was “not found”.

Regarding B5, the “binding in a display sort” value is “not found”.

B6: the “binding in a display sort” value is “not found”.

For B7, the “binding in a display sort” value was “not found”.

B8: the “binding in a display sort” value was “not found”.

For B9, the “binding in a display sort” value is “not found”.

As for B10, the “binding in a display sort” value is “not found”.

For B11, the “binding in a display sort” value was “not found”.

Consider B12, for which the “binding in a display sort” value is “not found”.

As to B13, the “binding in a display sort” value was “not found”.

B14: the “binding in a display sort” value was “not found”.

For the molecule B15, the “binding in a display sort” value was “not found”.

Turning to B16, the “binding in a display sort” value is “not found”.

Take B17: the “binding in a display sort” value is “not found”.

On to B18, for which the “binding in a display sort” value was “not found”.

In the case of B19, the “binding in a display sort” value was “not found”.

With B20, the “binding in a display sort” value was “not found”.

In the case of B21, the “binding in a display sort” value is “not found”.

As for B22, the “binding in a display sort” value was “not found”.

In the case of B23, the “binding in a display sort” value was “not found”.

Turning to B24, the “binding in a display sort” value was “not found”.

For B25, the “binding in a display sort” value was “not found”.

As for B26, the “binding in a display sort” value is “not found”.

For B27, the “binding in a display sort” value was “not found”.

Consider B28, for which the “binding in a display sort” value is “not found”.

For B29, the “binding in a display sort” value was “not found”.

Turning to B30, the “binding in a display sort” value was “not found”.

On to B31, for which the “binding in a display sort” value is “not found”.

With B32, the “binding in a display sort” value is “not found”.

Turning to B33, the “binding in a display sort” value is “not found”.

B34: the “binding in a display sort” value was “not found”.

For the molecule B35, the “binding in a display sort” value was “not found”.

On to B36, for which the “binding in a display sort” value was “not found”.

B37: the “binding in a display sort” value was “not found”.

On to B38, for which the “binding in a display sort” value is “not found”.
